In PubChem BioAssay (NCI):
This is part of a sample that, as a whole, favours compounds with a hit. Of some 79,000 tested, about 15% had one in any assay. Values without a mark were called inactive. Calls of active or inactive are those of the source. Rule as the data show it: active = growth inhibition above about 70%; inactive = the rest.

Legend:
[1] = NCI Yeast Anticancer Drug Screen. Data for the wt1 strain (AID 149);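 also: 0% = growth of vehicle-treated wt1 cultures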; conditions: S. cerevisiae wt1 strain (SPY 50644) growth inhibition, active compounds read high
Procedure, shortened: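 The wt1 strain was treated with compounds, and growth was compared with vehicle-treated cultures to give inhibition.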

[2] = NCI Yeast Anticancer Drug Screen. Data for the rad50EPP+ strain (AID 151);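 also: 0% = growth of vehicle-treated control cultures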; conditions: S. cerevisiae rad50 mutant strain, active compounds read high
Procedure, shortened: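 One strain with a rad50 alteration (rad50EPP+) was compound-treated, its growth then compared to that of vehicle controls.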

[3] = NCI Yeast Anticancer Drug Screen. Data for the mgt1 strain (AID 153); conditions: S. cerevisiae mgt1 mutant growth inhibition, active compounds read high
Procedure, shortened: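 After exposure of the mgt1 yeast mutant to compound, growth was measured and reported as inhibition compared with vehicle controls.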

[4] = NCI Yeast Anticancer Drug Screen. Data for the rad50 strain (AID 155);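 also: 0% = growth of vehicle-only cultures of the same strain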; conditions: S. cerevisiae rad50 strain growth inhibition, active compounds read high
Procedure, shortened: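 Cells are treated with compound, grown, and their growth is then scored against vehicle-only cultures of the same repair-deficient yeast strain.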

[5] = NCI Yeast Anticancer Drug Screen. Data for the mec2-1 strain (AID 157); conditions: S. cerevisiae mec2-1 strain, active compounds read high
Procedure, shortened: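 Test agents were screened against the mec2-1 yeast strain, with defined DNA repair or cell cycle alteration. Growth was scored as inhibition against vehicle-only controls.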

[6] = NCI Yeast Anticancer Drug Screen. Data for the rad14 strain (AID 159);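 also: 0% = growth of vehicle-treated control cultures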; conditions: S. cerevisiae rad14 strain growth inhibition, active compounds read high
Procedure, shortened: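 Readout: yeast growth inhibition, referenced to vehicle-only cultures. Strain bears a defined alteration in DNA damage repair.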

[7] = NCI Yeast Anticancer Drug Screen. Data for the sgs1 mgt1 strain (AID 161);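 also: 0% = growth of cultures given vehicle only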; conditions: S. cerevisiae sgs1 mgt1 strain, active compounds read high
Procedure, shortened: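 Mutant yeast exposed to compound; growth scored against vehicle-only wells.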

[8] = NCI Yeast Anticancer Drug Screen. Data for the CLN2oe strain (AID 163);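 also: 0% = growth of vehicle-only control cultures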; conditions: S. cerevisiae CLN2oe strain, active compounds read high
Procedure, shortened: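 Here, growth inhibition in a cell-cycle-altered yeast strain after compound exposure was quantified against vehicle control growth.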

[9] = NCI Yeast Anticancer Drug Screen. Data for the cln2 rad14 strain (AID 165);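 also: 0% = growth equal to vehicle treated cultures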; conditions: S. cerevisiae cln2 rad14 strain, active compounds read high
Procedure, shortened: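 Growth of compound-exposed yeast (cln2 rad14 genotype) measured and expressed as inhibition relative to vehicle.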

[10] = NCI Yeast Anticancer Drug Screen. Data for the bub3 strain (AID 167); conditions: S. cerevisiae bub3 mutant strain, active compounds read high
Procedure, shortened: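 Part of a panel of yeast mutants defective in DNA damage repair or cell cycle regulation. Each strain is grown with compound, and inhibition is calculated relative to solvent-treated cultures.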

[11] = NCI Yeast Anticancer Drug Screen. Data for the mlh1 strain (AID 171);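 also: 0% = growth of vehicle-treated control cultures of the same strain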; conditions: S. cerevisiae mlh1 strain growth inhibition, active compounds read high
Procedure, shortened: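 Here the genetically defined yeast mutant is grown with each compound, and the extent to which its growth falls below that of vehicle-exposed cells is reported.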

[12] = NCI Yeast Anticancer Drug Screen. Data for the sgs1 strain (AID 173);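 also: 0% = growth of vehicle-only control cultures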; conditions: S. cerevisiae sgs1 mutant, active compounds read high
Procedure, shortened: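 Relative growth inhibition, referenced to vehicle, was determined in a yeast strain with a defined alteration affecting DNA damage repair or cell cycle control after compound exposure.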

[13] = NCI Yeast Anticancer Drug Screen. Data for the mlh1 rad18 strain (AID 175); conditions: S. cerevisiae mlh1 rad18 strain growth inhibition, active compounds read high
Procedure, shortened: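 In this whole-cell yeast screen, a strain with altered DNA damage repair is challenged with compound, and its growth is measured against matched vehicle-treated controls.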

[14] = NCI Yeast Anticancer Drug Screen. Data for the rad18 strain (AID 177); conditions: S. cerevisiae rad18 mutant growth inhibition, active compounds read high
Procedure, shortened: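 Screen uses a yeast strain with a defined lesion in DNA damage repair; compound effect is read as loss of growth compared to untreated vehicle cultures.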

[15] = at 5.0 µM (retest, dose inferred, filed as 0.5)
[16] = at 50.0 µM (retest, dose inferred, filed as 5.0)

COc1ccc2nc3cccc([N+](=O)[O-])c3c(NCCCO)c2c1
growth inhibition ([1]; at 1.2 µM): 15%
growth inhibition ([1]; at 3.7 µM): 62%
growth inhibition ([1]; at 11.0 µM): 94% (active)
growth inhibition ([1]; at 33.0 µM): 97% (active)
growth inhibition ([1]; at 100.0 µM): 97% (active)
growth inhibition ([2]; at 1.2 µM): 9%
growth inhibition ([2]; at 3.7 µM): 35%
growth inhibition ([2]; at 11.0 µM): 75% (active)
growth inhibition ([2]; at 33.0 µM): 94% (active)
growth inhibition ([2]; at 100.0 µM): 97% (active)
growth inhibition ([3]; at 1.2 µM): 12%
growth inhibition ([3]; at 3.7 µM): 51%
growth inhibition ([3]; at 11.0 µM): 92% (active)
growth inhibition ([3]; at 33.0 µM): 96% (active)
growth inhibition ([3]; at 100.0 µM): 96% (active)
growth inhibition ([4]; at 1.2 µM): 87% (active)
growth inhibition ([4]; at 3.7 µM): 93% (active)
growth inhibition [4, 15]: 95% (active)
growth inhibition ([4]; at 11.0 µM): 95% (active)
growth inhibition ([4]; at 33.0 µM): 97% (active)
growth inhibition [4, 16]: 98% (active)
growth inhibition ([4]; at 50.0 µM): 86.8% (active)
growth inhibition ([4]; at 100.0 µM): 97% (active)
growth inhibition ([5]; at 1.2 µM): 93% (active)
growth inhibition ([5]; at 3.7 µM): 96% (active)
growth inhibition [5, 15]: 97% (active)
growth inhibition ([5]; at 11.0 µM): 98% (active)
growth inhibition ([5]; at 33.0 µM): 98% (active)
growth inhibition [5, 16]: 99% (active)
growth inhibition ([5]; at 50.0 µM): 91% (active)
growth inhibition ([5]; at 100.0 µM): 96% (active)
growth inhibition ([6]; at 1.2 µM): 97% (active)
growth inhibition ([6]; at 3.7 µM): 98% (active)
growth inhibition ([6]; at 11.0 µM): 99% (active)
growth inhibition ([6]; at 33.0 µM): 99% (active)
growth inhibition ([6]; at 100.0 µM): 95% (active)
growth inhibition [7, 15]: 95% (active)
growth inhibition [7, 16]: 98% (active)
growth inhibition ([7]; at 50.0 µM): 82.9% (active)
growth inhibition ([8]; at 1.2 µM): 6%
growth inhibition ([8]; at 3.7 µM): 43%
growth inhibition ([8]; at 11.0 µM): 88% (active)
growth inhibition ([8]; at 33.0 µM): 95% (active)
growth inhibition ([8]; at 100.0 µM): 98% (active)
growth inhibition [9, 15]: 99% (active)
growth inhibition [9, 16]: 99% (active)
growth inhibition ([9]; at 50.0 µM): 89.4% (active)
growth inhibition ([10]; at 1.2 µM): -9%
growth inhibition ([10]; at 3.7 µM): 14%
growth inhibition [10, 15]: 16%
growth inhibition ([10]; at 11.0 µM): 87% (active)
growth inhibition ([10]; at 33.0 µM): 97% (active)
growth inhibition [10, 16]: 99% (active)
growth inhibition ([10]; at 50.0 µM): 85.2% (active)
growth inhibition ([10]; at 100.0 µM): 99% (active)
growth inhibition ([11]; at 1.2 µM): 35%
growth inhibition ([11]; at 3.7 µM): 80% (active)
growth inhibition ([11]; at 11.0 µM): 94% (active)
growth inhibition ([11]; at 33.0 µM): 97% (active)
growth inhibition ([11]; at 100.0 µM): 97% (active)
growth inhibition ([12]; at 1.2 µM): 93% (active)
growth inhibition ([12]; at 3.7 µM): 95% (active)
growth inhibition ([12]; at 11.0 µM): 97% (active)
growth inhibition ([12]; at 33.0 µM): 98% (active)
growth inhibition ([12]; at 100.0 µM): 97% (active)
growth inhibition [13, 15]: 97% (active)
growth inhibition [13, 16]: 99% (active)
growth inhibition ([13]; at 50.0 µM): 81.8% (active)
growth inhibition ([14]; at 1.2 µM): 96% (active)
growth inhibition ([14]; at 3.7 µM): 96% (active)
growth inhibition ([14]; at 11.0 µM): 96% (active)
growth inhibition ([14]; at 33.0 µM): 96% (active)
growth inhibition ([14]; at 100.0 µM): 97% (active)
